Laboratory results reported in PubChem BioAssay (EPA / NIEHS).
Values joined by “and” are separate entries in the source; they are usually repeats but may differ in a detail not shown here. Equal entries are not always repeated. Active and inactive are the calls of the source. How the source made its calls: active means hit-call score of the fitted dose curve at least 0.9, where 1 is the maximum; inconclusive means response in the unintended direction; inactive means score below 0.9.

experiment: LTEA_HepaRG_LDH_cytotoxicity: Cytotoxicity Assessment in the Life Technologies and Expression Analysis (LTEA) Assay (AID 2283563)
Method: LTEA_HepaRG is a cell based, multiplexed-readout assay that uses HepaRG, a human liver cell line, with measurements taken at 48 hours after chemical dosing on a 96-well plate.LTEA_HepaRG_LDH_cytotoxicity is one of 102 assay component(s) measured in the LTEA HepaRG cell culture assay. It is a marker of cell viability / cytotoxicity.Data from the assay component LTEA_HepaRG_LDH_cytotoxicity was analyzed into 1 endpoint. This assay endpoint, LTEA_HepaRG_LDH_cytotoxicity, was analyzed in the positive fitting direction relative to DMSO as the negative control and baseline of activity. Using a type of inducible reporter, measures of mRNA induction for loss-of-signal activity can be used to understand cell death. To generalize the intended target to other relatable targets, this assay endpoint is annotated to the cell cycle intended target family, where the subfamily is proliferation.
A total of 1060 chemcials from the ToxCast library were tested in eight-point concentration-response experiments. Cell culture and cytotoxicity assays were conducted at Thermo Fisher Scientific's Custom Services facility (Madison, WI). A single lot of human HepaRG cells (Thermo Fisher Scientific, Frederick, MD) was used for the cell culture experiments. 96-well format collagen type I coated plates of human HepaRG cells were prepared using established methods. Briefly, cryopreserved HepaRG cells were thawed, plated at a density of approximately 100,000 cells/well in HepaRG Thaw, Plate, and General Purpose media (HPRG770, Thermo Fisher Scientific), and incubated for 48 hours. 0.5% DMSO was selected as vehicle control to balance the requisite need of DMSO in HepaRG cultures to maintain differentiation (for example, baseline metabolism, proportions of hepatocytes vs. cholangiocytes), while enabling further hepatic receptor pathway activation (for example, PXR and CAR) in response to chemical exposure. 48 hours after plating, the culture medium was replaced with HepaRG Serum-Free Incudtion Media. Cells were exposed to each test chemical in duplicate and maintained in CO2 incubators for another 48 hours. Chemical plates were thawed to room temperature and 200x concentrations of treatment groups were prepared. 8-point conentration-reponse curves were made with the highest exposure at 100 uM, followed by half-log dilutions, all in 0.5% DMSO. Each test plate contained variouse controls, induction positive controls (1mM phenobarbital), cytotoxicity positive controls ([…] aflatoxin B1), vehicle controls (0.5% DMSO), and total lysis controls (0.5% DMSO). Cell morphology images were taken using an Essen IncuCyte FLR automated microscope, with six 96-well plates imaged in about 24 minutes. Images were captured and exported and JPEG files. Spent culture media was transfered to black-well plates for the LDH assay, and remaining media was sorted at -80 C for later use. Cells were treated with RLT buffer and frozen until shipped for gene expression analysis. Total RNA was isolated from the cell suspension in 75 uL of Buffer RLT (Qiagen, Germantown, MD 20874) by Quintiles/Expression Analysis (Durham, NC) using a custom isolation procedure. Total RNA from each plate well was transferred to a preamplification plate. Fluidigm's 96.96 Dynamic ArrayTM (Fluidigm, Amsterdam, the Netherlands) technology was used for gene expression analyses by quantitative reverse transcription polymerase chain reaction (qRT-PCR, performed by Quintiles/Expression Analysis, Durham, NC)89. Standard TaqManTM Assays (Applied Biosystems/ThermoFisher Scientific, Foster City, CA) were used to assess the expression of 93 genes selected based on their selectivity and sensitivity to important hepatic receptors known to be modulated by environmental chemicals; importance in human hepatocyte functionality; and hepatotoxicity. […]

| Structure (SMILES) | outcome | AC50 |
| --- | --- | --- |
| CCON=C(CC)C1=C(O)CC(c2c(C)cc(C)cc2C)CC1=O (stereo not given) | inactive |  |
| COc1ccc(C(c2ccc(OC)cc2)C(Cl)(Cl)Cl)cc1 |  | 83.4 µM (active) |
| CCCCNC(=O)n1c(NC(=O)OC)nc2ccccc21 | inactive |  |
| CC1COC(Cn2cncn2)(c2ccc(Oc3ccc(Cl)cc3)cc2Cl)O1 (stereo not given) |  | 58.7 µM (active) |
| CNC(=O)ON=CC(C)(C)SC | inactive |  |
| CON(C)C(=O)Nc1ccc(Cl)c(Cl)c1 | inactive |  |
| CCOC(=O)CC(SP(=S)(OC)OC)C(=O)OCC (stereo not given) | inactive |  |
| COc1nc(NC(C)C)nc(NC(C)C)n1 | inactive |  |
| CS/C(C)=N/OC(=O)N(C)SN(C)C(=O)O/N=C(\C)SC | inactive |  |
| COC(=O)C(C)Oc1ccc(Oc2ccc(Cl)cc2Cl)cc1 (stereo not given) | inactive |  |
| COP(N)(=O)SC (stereo not given) | inactive |  |
| Cc1ccc(-c2c(Cl)nc(C#N)n2S(=O)(=O)N(C)C)cc1 |  | 8.94 µM (active) |
| O=C(O)c1nc(Cl)ccc1Cl | inactive |  |
| Fc1ccc(Oc2ccnc3cc(Cl)cc(Cl)c23)cc1 | inactive |  |
| CC(Oc1ccc(Cl)cc1Cl)C(=O)O (stereo not given) | inactive |  |
| Cc1c(F)c(F)c(COC(=O)C2C(/C=C(\Cl)C(F)(F)F)C2(C)C)c(F)c1F (stereo not given) | inactive |  |
| CCOc1cc(Oc2ccc(C(F)(F)F)cc2Cl)ccc1[N+](=O)[O-] | inactive |  |
| CNC(=S)S | inactive |  |
| CCNc1nc(Cl)nc(NCC)n1 | inactive |  |
| COC(=O)c1ccccc1C(=O)OC | inactive |  |

| Structure (SMILES) | outcome | AC50 |
| --- | --- | --- |
| CCCC1COC(Cn2cncn2)(c2ccc(Cl)cc2Cl)O1 (stereo not given) |  | 32 µM (active) |
| CCCCC(CC)COC(=O)c1ccccc1C(=O)OCC(CC)CCCC (stereo not given) | inactive |  |
| CCCCNC(=O)OCC#CI | inactive |  |
| COc1cnc(OC)n2nc(NS(=O)(=O)c3c(OCC(F)F)cccc3C(F)(F)F)nc12 | inactive |  |
| CC(C)Oc1cc(-n2nc(C(C)(C)C)oc2=O)c(Cl)cc1Cl |  | 84.6 µM (active) |
| CO/C=C(/C(=O)OC)c1ccccc1Oc1cc(Oc2ccccc2C#N)ncn1 |  | 74.8 µM (active) and 77.6 µM (active) and 80.7 µM (active) |
| CCOP(=S)(OCC)SCn1c(=O)oc2cc(Cl)ccc21 | inactive |  |
| CCNc1nc(Cl)nc(NC(C)C)n1 | inactive |  |
| Oc1ccccc1-c1ccccc1 | inactive |  |
| O=C(Nc1ccccc1)Nc1ccnc(Cl)c1 |  | 39.4 µM (active) |
| C=CCC1=C(C)C(OC(=O)C2C(C=C(C)C)C2(C)C)CC1=O (stereo not given) | inactive |  |
| CC1=C(C(=O)Nc2ccccc2)SCCO1 | inactive |  |
| CCc1nn(C)c(C(=O)NCc2ccc(C(C)(C)C)cc2)c1Cl |  | 27.3 µM (active) |
| N#CC(CCc1ccc(Cl)cc1)(Cn1cncn1)c1ccccc1 (stereo not given) |  | 37.5 µM (active) |
| CCCCOC(=O)c1ccccc1C(=O)OCCCC | inactive |  |
| C=CC1(C)OC(=O)N(c2cc(Cl)cc(Cl)c2)C1=O (stereo not given) | inactive |  |
| CCCN(CCC)c1c([N+](=O)[O-])cc(S(N)(=O)=O)cc1[N+](=O)[O-] |  | 76.5 µM (active) and 78.3 µM (active) and 77.5 µM (active) |
| OC(c1ccc(Cl)cc1)(c1cncnc1)c1ccccc1Cl (stereo not given) |  | 70.1 µM (active) |
| C#CCOS(=O)OC1CCCCC1Oc1ccc(C(C)(C)C)cc1 (stereo not given) |  | 29.3 µM (active) |
| O=C(O)COc1nc(Cl)c(Cl)cc1Cl | inactive |  |
